Assay outcomes (PubChem)
Compounds with a hit are over-represented: about 17% of the library has one in this group of screens.
HepG2 tox: HepG2 cytotoxicity, counter-screen for TGF-b inhibitors; HepG2 CAGA-GFP viability, ATP luminescence, 18 h; Potency, µM (top dose mostly 46.1 µM), inactives show at the highest dose activity change, negative = cytotoxicity, actives largely listed as cytotoxic; hit rate 0.76% among 410,000
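CellTiter-Glo luminescence gave cytotoxicity after 18 hours at 37 degrees C. The cells were HepG2 CAGA-GFP in 1% FBS DMEM, stimulated with 500 pg/mL TGF-beta after compound addition. %Activity was normalised to no-cell wells (complete cell-killing) and DMSO (no toxicity), and curves were fitted and classified.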
ATXN2 expr inh: reduces ATXN2 reporter expression in HEK-293 cells; Potency, µM (titrated, usually from 57 µM), for the others: at the highest dose activity change, negative = inhibition, usual class: inhibitors; HEK-293 ATXN2-luciferase reporter, luminescence, 24 h; hit rate 0.72% among 360,000; note: % is set by controls: 0 for no effect and ±100 for the full control effect; nearly all actives have a fitted effect of over 55% in size
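ATXN2-luciferase reporter cells (luciferase flanked by upstream and downstream ATXN2 gene portions) were treated 24 h at 37 °C with compounds at up to 57 uM. SteadyGlo luminescence gave expression; GF-AFC fluorescence gave viability.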
TGFb inhibitor: blocks TGF-b signaling | HepG2 CAGA-GFP TGF-b/SMAD3 reporter, GFP fluorescence, 18 h; TGF-beta stimulated, 500 pg/mL final | Potency, µM (top dose mostly 46.1 µM), for the others: at the top dose activity, negative = inhibition, usual class: inhibitors | hit rate 1.2% among 410,000; note: % is set by controls: 0 for no effect and ±100 for the full control effect; nearly all actives have a fitted effect of over 65% in size
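GFP signal (ex488/em500-530) from TGF-beta-stimulated HEPG2 CAGA-GFP cells, 500 pg/mL final, 18 h at 37 degrees C in DMEM plus 1% FBS, normalized to unstimulated and DMSO-stimulated controls.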
TDP1 cell CPT: growth inhibition of DT40 Tdp1-/-;hTDP1 cells with camptothecin (screen for TDP1 inhibitors); chicken DT40 Tdp1-/-;hTDP1 cells + 20 nM CPT, ATP luminescence, 48 h; Potency, µM (top dose mostly 46.2 µM), without a hit: at the top dose activity change, negative = growth inhibition, actives largely listed as inhibitors; hit rate 12% among 420,000; note: % is set by controls: 0 for no effect and ±100 for the full control effect; nearly all actives have a fitted effect of over 55% in size
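Cell growth measured by CellTiter-Glo luminescence after a minimum 48 h, 37 C compound exposure with 20 nM CPT in Tdp1-knockout DT40 cells stably expressing hTDP1, seeded 400/well; qHTS titration format.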
DT40 TDP1 no CPT: qHTS for Inhibitors of human tyrosyl-DNA phosphodiesterase 1 (TDP1): qHTS in cells in absence of CPT. DT40 Tdp1-/- hTDP1 cells, no CPT, ATP luminescence, 48 h. Potency, µM (series often up to 46.2 µM), without a hit: at the top dose activity change, negative = growth inhibition, most hits filed as inhibitors. hit rate 15% among 420,000. AID 686978, 2013; note: % is set by controls: 0 for no effect and ±100 for the full control effect; nearly all actives have a fitted effect of over 55% in size
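A cellular qHTS used chicken DT40 cells lacking endogenous Tdp1 but carrying stably transfected human TDP1. Compounds were applied without camptothecin, and cell growth kinetics were judged by ATP-dependent luminescence after ≥48 hr.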
S2 tox: cell viability loss in ATXN counter-screen | S2 cells (HEK-293 line with an ATXN2-luciferase reporter) viability, CellTiter-Fluor protease fluorescence, 24 h | Potency, µM (highest dose often 56.7 µM), usual class: cytotoxic | hit rate 0.49% among 400,000; note: nearly all actives have a fitted effect of over 40% in size
Numbers without * were called inactive; i = inactive; u = inconclusive; x = not tested or not shown; [ ] = dose if it differs, or a comment. Calls come from the whole dose curve; as a rule, active = well fitted curve in the direction sought with a large enough effect; inconclusive = small, poorly fitted or top-dose-only effect, or another doubt; inactive = no such curve, though single readings can be large; an effect the other way counts as inactive or inconclusive. Potency is the fitted concentration of half-maximal effect.

SMILES	HepG2 tox	ATXN2 expr inh	TGFb inhibitor	TDP1 cell CPT	DT40 TDP1 no CPT	S2 tox
COc1ccccc1NC(=O)CCn1c(=S)oc2ccccc21	11%	-14%	-6%	-4%	22%	i
CCOC(=O)COc1cc(C)c(Cl)cc1C(=O)c1ccn2nc(-c3ccc(OC)cc3)cc2n1	-6%	16%	0%	u	13µM*	i
COc1ccc(CCNC(=O)C2CCN(Cc3nc(-c4cccc(Cl)c4)oc3C)CC2)cc1OC	-17%	-19%	0%	18µM*	21µM*	i
CCc1nc2ccc(C(=O)Nc3cc(-c4ccccc4)ccc3OC)cn2c1N(CCN(C)C)CC1CC1	-96%	u	u	21µM*	15µM*	28µM*
COc1ccccc1NC(=O)CSc1ncc2c(n1)-c1ccccc1N(Cc1ccccc1C)S2(=O)=O	7%	3%	12%	u	u	i
O=C(NCC1CCCO1)C(c1cccs1)N(Cc1ccccc1)C(=O)c1ccc(-c2ccccc2)[nH]1 (stereo not given)	-10%	-2%	u	u	21µM*	i
C#C[C@]1(O)CC[C@H]2[C@@H]3CCC4=CCCC[C@@H]4[C@H]3C(=C)C[C@@]21CC	x	x	x	3%	-8%	x
COc1cc2nc(N3CCOCC3)nc(NC3CCN(Cc4ccccc4)CC3)c2cc1OC	x	x	x	16µM*	11µM*	x
CC(N)c1csc(Nc2ccc(C(=O)c3ccccc3)cc2)n1 (stereo not given)	-16%	-10%	-9%	u	u	i
Cc1nnc(SCCn2c(N3CC(C)CC(C)C3)nc3c2c(=O)n(C)c(=O)n3C)s1 (stereo not given)	-32%	25%	-6%	-5%	-11%	i
CCOc1ccccc1NC(=S)/C(=C(\[O-])c1ccc2c(c1)OCCO2)[n+]1ccc(CC)cc1	-21%	-5%	-2%	21µM*	x	i
COCC(=O)OCC(=O)N1N=C(c2ccc(Cl)cc2)CC1c1ccco1 (stereo not given)	-15%	-14%	u	-25%	-29%	i
Cc1cc(S(=O)(=O)NC[C@H]2O[C@@H](n3ccc(N)nc3=O)[C@H](O)[C@@H]2O)c(C)s1	-40%	-6%	-2%	-11%	-20%	i
CN1CCN(C(=O)c2cc(-c3ccccc3)on2)CC1	-3%	27%	-25%	-3%	-5%	i
S=C(NC1CCCCC1)NC1CC2CCC(C1)N2Cc1ccccc1 (stereo not given)	-21%	-10%[11.3 µM]	-1%	u	18µM*	i
COc1cc(/C=C2/SC(=S)N(CCC(=O)N3CCN(C)CC3)C2=O)cc(OC)c1OC	-16%	x	-15%	u	23µM*	u
O=C(Cc1ccc(NC(=O)C2CCN(C(=O)C3CCC3)CC2)cc1)Nc1ccc(C(=O)N2CCOCC2)cc1	-8%	-12%	-7%	8%	-5%	i
O=C(NC(NNc1ccc([N+](=O)[O-])cc1)(C(F)(F)F)C(F)(F)F)c1ccccc1Cl	-22%	-9%	u	1%	-15%	i
COCC(=O)Nc1cc(C(=O)N2CC3CC4CC(C3)CC2C4)c2c(c1)nc(-c1ccncc1)n2C	x	x	x	1%[9.04 µM]	u	i
COc1ccc(OC)c(-c2cc(Cl)c3c(c2)CC(CNC(=O)c2coc4c2C(=O)CCC4)O3)c1 (stereo not given)	x	x	x	15%[9.04 µM]	-15%	i
CCN1C(=O)[C@@H]2[C@@H](c3ccc(-c4ccccc4)cc3)N3CCC[C@@]3(C(=O)OC)[C@@H]2C1=O	8%	-2%	-26%	21µM*	u	i
CCC1=C(c2ccc(C)cc2)S(=O)(=O)N=C1N1CCC(C(=O)N2CCCCC2)CC1	10%	6%	-2%	-30%	u	i
COc1ccc(-c2cnc3c(NC=O)cc(-c4cc(OC)c(OC)c(OC)c4)cn23)cc1OC	-24%	u	46%	6.5µM*	5.2µM*	u
CCOC(=O)[C@]12CCC=C1N(CCC1=CCCCC1)C(=O)[C@H](CC(=O)NCc1ccccc1)C2	x	15%	x	u	u	u
COCC(=O)Nc1cc(C(=O)N2CC3CCC2C3)c2c(c1)nc(-c1ccncc1)n2C (stereo not given)	x	x	x	9%[9.04 µM]	-4%	i
